The values that follow come from PubChem BioAssay AID493168 (National Center for Advancing Translational Sciences (NCATS), 2011).

Records with an inconclusive call do not appear. The source made the active and inactive calls. The call rests on the fitted dose curve; in most records, active means well fitted inhibition curve with a large enough effect; inconclusive means small, poorly fitted or top-dose-only effect, or effect the other way; inactive means flat fitted curve, though single readings scatter.
Potency means the concentration at half of the fitted maximal effect.

Ubiquitin carboxyl-terminal hydrolase 2 (Homo sapiens), sequence (O75604 whole entry, looked up): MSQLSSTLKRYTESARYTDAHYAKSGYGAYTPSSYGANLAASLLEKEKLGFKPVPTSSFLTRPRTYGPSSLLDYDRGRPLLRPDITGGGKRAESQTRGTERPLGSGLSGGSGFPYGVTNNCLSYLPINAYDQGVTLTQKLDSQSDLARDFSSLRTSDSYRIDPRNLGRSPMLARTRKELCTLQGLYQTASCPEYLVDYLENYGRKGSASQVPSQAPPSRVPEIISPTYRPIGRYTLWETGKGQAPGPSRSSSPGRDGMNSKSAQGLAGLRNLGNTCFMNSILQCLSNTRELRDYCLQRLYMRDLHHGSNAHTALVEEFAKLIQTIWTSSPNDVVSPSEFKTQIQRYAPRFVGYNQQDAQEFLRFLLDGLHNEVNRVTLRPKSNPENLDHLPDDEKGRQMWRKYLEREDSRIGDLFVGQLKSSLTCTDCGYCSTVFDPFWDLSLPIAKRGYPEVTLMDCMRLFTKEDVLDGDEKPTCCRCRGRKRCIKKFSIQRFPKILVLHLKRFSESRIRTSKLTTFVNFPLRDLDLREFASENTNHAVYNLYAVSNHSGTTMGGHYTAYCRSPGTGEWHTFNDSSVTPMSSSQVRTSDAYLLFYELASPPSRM

This assay has as its target Ubiquitin carboxyl-terminal hydrolase 2 (Homo sapiens) (UniProt O75604). The assay can be described thus: Confirmation Assay for Inhibitors of Ubiquitin-specific Protease USP2a Using CHOP2 as the Reporter. Further: nearly all actives have a fitted effect of over 55% in size.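 On activity change, negative = inhibition: plate controls were DMSO wells for no effect and full inhibition by NEM control for full effect.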 The note with it: USP2 core, Ub-CHOP2 coupled reporter fluorescence; series mostly up to 38.3 µM; activity change, negative = inhibition: at the top concentration. The procedure, abridged: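 Ub-CHOP2 cleavage coupled to reporter activation was read by fluorescence after 60 min at RT, with 25 nM final Ub-CHOP2 and substrate. Enzyme (10 nM final USP2 core) first sat 30 min with compound; data were normalized to NEM and fitted to concentration-response curves.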
`O=C(NCC(c1cccnc1)N1CCN(c2ccc(F)cc2)CC1)OCc1ccccc1` (centres undefined): the “activity change, negative = inhibition” value was 3.62% (inactive).

Regarding `FC(F)Sc1ccc(NC(=S)NC2CCCCC2)cc1`, the “activity change, negative = inhibition” value is 2.42% (inactive).

As to `COc1cc(C(=O)OCC(=O)Nc2c(F)c(F)c(F)c(F)c2F)cc(OC)c1OC`, the “activity change, negative = inhibition” value was 1.98% (inactive).

On to `N#CC(c1ccccc1)c1ccc(C(=O)c2ccc(F)cc2)cc1` (centres undefined), for which the “activity change, negative = inhibition” value was 3.03% (inactive).

With `CC1(C)CC(=O)C=C(NCc2cccs2)C1`, the “activity change, negative = inhibition” value is -0.275% (inactive).

Turning to `O=C(O)c1cccc(-n2cccc2/C=C2/NC(=O)N(c3ccc(Cl)cc3)C2=O)c1`, the Potency was 9.27 µM (active).

Consider `Cc1c(NC(=O)C2CCCN(S(=O)(=O)c3cnc[nH]3)C2)c(=O)n(-c2ccccc2)n1C` (centres undefined), for which the “activity change, negative = inhibition” value was 4.21% (inactive).

On to `Cn1c(SCc2nc3ccccc3s2)nnc1-c1cccs1`, for which the “activity change, negative = inhibition” value is 2.39% (inactive).

Consider `COc1cc(/C=C/C(=O)OCC(=O)NC(=O)NCc2ccco2)ccc1OC(F)F`, for which the “activity change, negative = inhibition” value was -5.33% (inactive).

In the case of `COc1cc(OC)cc(-c2c(C#Cc3ccsc3)c3cc(-c4ccc(OC)c(OC)c4)ccc3n2C)c1`, the “activity change, negative = inhibition” value was -2.57% (inactive).

Regarding `CC(=O)c1ccc(NC(=O)CC(NCCC2=CCCCC2)C(=O)O)cc1` (centres undefined), the “activity change, negative = inhibition” value was -0.641% (inactive).

Take `NS(=O)(=O)c1cc(C(=O)NC2CCSc3ccccc32)ccc1Cl` (centres undefined): the Potency was 13.1 µM (active).

On to `Cc1ccc(C(=O)NCCNS(=O)(=O)c2ccccc2)cc1`, for which the “activity change, negative = inhibition” value is 3.38% (inactive).

For the compound `CC1=NC(C(F)(F)F)(C(F)(F)F)C2=C(CC(C)(C)CC2=O)N1Cc1ccco1`, the “activity change, negative = inhibition” value is -1.12% (inactive).

`Cn1c(C(=O)NCCCN2CCN(c3ccccc3F)CC2)cc2c(=O)n(C)c3ccccc3c21`: the “activity change, negative = inhibition” value was -0.517% (inactive).

Turning to `N#CCc1ccc(NC(=O)/C=C/c2ccc([N+](=O)[O-])o2)cc1`, the “activity change, negative = inhibition” value was -10.8% (inactive).

For the compound `Nc1c(C(=O)Nc2ccc3c(c2)OCCO3)nnn1CCc1ccccc1`, the “activity change, negative = inhibition” value is -2.78% (inactive).

Turning to `Cc1cc(-c2csc(NC(=O)c3ccc(=O)[nH]c3)n2)c(C)n1Cc1ccccc1`, the “activity change, negative = inhibition” value was -3.97% (inactive).

Regarding `O=C(Nc1ccc(N2CCCC2)cc1)c1ccc(Br)cc1`, the Potency is 16.5 µM (active).

Regarding `O=C(O)CC(C(=O)O)N1C(=O)/C(=C/C=C/c2ccco2)SC1=S` (centres undefined), the Potency is 4.14 µM (active).

In the case of `CCOc1ccccc1C(=O)Nc1nnc(C(C)C)s1`, the “activity change, negative = inhibition” value is -2.08% (inactive).

For `CCCCCCCC/C=C\CCCCCCCC(=O)NCCc1ccc(O)c(O)c1`, the “activity change, negative = inhibition” value was -5.03% (inactive).

Turning to `Cc1cc(SCC(=O)Nc2ccccc2)nc(C)n1`, the “activity change, negative = inhibition” value was -0.745% (inactive).

Regarding `Cc1cccc(Nc2nc(NCc3ccco3)c3ccccc3n2)c1`, the “activity change, negative = inhibition” value was -6.47% (inactive).

Take `COc1ccc(-n2c(SCC(=O)N3CCN(c4ccccc4)CC3)nc3c(c2=O)SCC3)cc1`: the “activity change, negative = inhibition” value is -6.88% (inactive).

As to `CCCSCCCNC(=O)CC1Oc2ccccc2NC1=O` (centres undefined), the “activity change, negative = inhibition” value is -2.19% (inactive).

As to `CC(=O)N1CCCc2cc(S(=O)(=O)CCC(=O)N3CCN(c4cccc(C)c4)C(C)C3)ccc21` (centres undefined), the “activity change, negative = inhibition” value is -0.169% (inactive).

As for `O=S(=O)(c1ccccc1)N(CC1CO1)c1cc(Cl)ccc1Cl` (centres undefined), the “activity change, negative = inhibition” value was -2.76% (inactive).

`NC(=O)c1ncc(C(F)(F)F)cc1Oc1cccc(F)c1`: the “activity change, negative = inhibition” value was 1.98% (inactive).

As to `COc1ccc(S(=O)(=O)NCCSCc2ccco2)cc1OC`, the “activity change, negative = inhibition” value was -14.5% (inactive).

With `CC(C)OCCCNC(=O)CN1C(=O)CC(C)(C)S(=O)(=O)c2ccccc21`, the “activity change, negative = inhibition” value was -6.12% (inactive).

As for `Cc1ccc(C2=NC(=O)/C(=C/c3cc(O)c(O)c(Br)c3)S2)cc1`, the Potency is 7.36 µM (active).

For the compound `CCNC1=C(Cl)C(=O)c2ccccc2C1=O`, the “activity change, negative = inhibition” value was 1.23% (inactive).

As for `Cc1nc2ccccc2c2oc(C(=O)NCCN3CCN(C)CC3)cc12`, the “activity change, negative = inhibition” value is 2.15% (inactive).

Consider `COC(=O)c1[nH]c2ccc(C)cc2c1NC(=O)CN1CCCc2ccccc21`, for which the “activity change, negative = inhibition” value is -19.6% (inactive).

With `CCCOc1ccc(-c2nc(C#N)c(N3CCN(CC)CC3)o2)cc1`, the “activity change, negative = inhibition” value was 2.02% (inactive).

Take `Cc1cc(N2CCC(C(=O)NC3CC3)CC2)nc(-c2ccccc2)n1`: the “activity change, negative = inhibition” value was 4.66% (inactive).

Turning to `CN(c1cccc(NC(=O)Nc2cccc(Cl)c2)c1)S(C)(=O)=O`, the “activity change, negative = inhibition” value is 0.956% (inactive).

Consider `C#CCOCCOCCOCCNc1nc(N2CCN(C(=O)CCCCCCCCCCNC(=O)[C@H](CCCCN)n3cc(CCO)nn3)CC2)nc(N2CCN(C(=O)CCCCCCCCCCNC(=O)[C@H](CCCCN)n3cc(C[C@@H](C)CC)nn3)CC2)n1`, for which the Potency is 8.26 µM (active).
